High-throughput results deposited in PubChem by The Scripps Research Institute Molecular Screening Center.
In the library only some 0.87% were active in any assay of this set; here they are far more common.
NOD2 RIPK2 PPI = NOD2-RIPK2 protein interaction inhibition | CHO BLA complementation NOD2-RIPK2, CCF4 ratio | 360,000 tested, 0.38% active | inhibition, % at 4.98 µM; in the data active = inhibition above about 21%;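 also: 0% = vehicle only and 100% = reference blocker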
IDE cell inh = cellular human IDE inhibition | P14735 | HEK cells, FAbetaB cleavage, fluorescence polarization | inhibition, % at 5.59 µM | 320,000 tested, 0.41% active;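 active = percent inhibition above the average of all tested compounds plus 3 SD, set per screening campaign, cut at about 16% in these data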;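 also: IDE supplied by intact live HEK cells; FP after avidin binding of uncleaved biotin substrate so inhibition keeps polarization high; 0% = DMSO wells and 100% = 60 µM reference IDE inhibitor Ii1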
IDE cell activ = IDE (human) activation, cell-based. P14735. activation, % at 5.96 µM. AID 493087. HEK cells, FAbeta-B cleavage, fluorescence polarization; 0% vehicle, 100% cell-free pure enzyme wells. 340,000 tested, 0.073% active;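 active = activation above the mean of all tested compounds plus 3 SD, set per screening campaign, cut at about 17% in these data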
TLR9-MyD88 inh = TLR9-MyD88 interaction inhibition; Q9NR96+Q99836; CHO BLA complementation TLR9-MyD88, CCF4 FRET ratio; inhibition, % at 4.98 µM; 340,000 tested, 0.21% active; AID 504734;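 active = inhibition above the mean over all tested compounds plus 3 SD, cut at about 21% in these data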;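 also: 0% = DMSO only wells and 100% = clavulanate BLA inhibitor control wells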
TLR4 MyD88 comp = inhibitors of human TLR4-MyD88 binding; inhibition, % at 8.4 µM; AID 861; 200,000 tested, 0.18% active; HeLa CL3-4 TLR4/MyD88 BLA complementation, FRET ratio; O00206+Q99836; in the data active = inhibition above about 25%;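 also: 0% = vehicle and 100% = reference inhibitor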
TLR9-MyD88 conf = TLR9-MyD88 interaction inhibition, confirmation | shares compounds with TLR9-MyD88 inh | CHO TLR9/MyD88 BLA complementation, CCF4 FRET ratio | inhibition, % at 4.98 µM | 680 tested, 51% active | AID 540250;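 active = mean inhibition across three repeats above about 21% taken from the earlier screen, limit read from the data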;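 also: blue over green emission ratio reports constitutive TLR9 MyD88 association via BLA complementation; 0% = DMSO vehicle wells and 100% = clavulanate BLA inhibitor wells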
BLA nonselective = counter-screen for TLR9-MyD88 inhibitors: non-selective beta-lactamase inhibitors. CHO-BLA cells, CCF4 FRET ratio, BLA reporter. 680 tested, 7% active. shares compounds with TLR9-MyD88 inh. AID 540251. inhibition, % at 4.98 µM;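 active = mean inhibition above a 50% cutoff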;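 also: counterscreen of TLR9-MyD88 hits on CMV-driven BLA in CHO-K1 cells; 0% = DMSO alone and 100% = clavulanate blocking BLA; higher means less blue over green ratio so more BLA blockade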
TLR9 CHO tox = CHO cell toxicity counter-screen for TLR9-MyD88 inhibitors | TLR9-MyD88 CHO cells cytotoxicity, luminescence | AID 588336 | inhibition, % at 4.98 µM | 680 tested, 39% active | shares compounds with TLR9-MyD88 inh; in the data active = inhibition above about 11%
Starred values were filed as active, the others as inactive; · = no result given.

SMILES	NOD2 RIPK2 PPI	IDE cell inh	IDE cell activ	TLR9-MyD88 inh	TLR4 MyD88 comp	TLR9-MyD88 conf	BLA nonselective	TLR9 CHO tox
COC(=O)c1ccc(NC(=O)c2nc(S(=O)(=O)Cc3cccc(C)c3)ncc2Cl)cc1	18	3	-4	42*	·	33*	27	100*
O=C(NCc1ccccc1)C(c1cccc2ccccc12)n1c(=O)c(-c2ccccc2)nc2ccccc21 (configuration not stated)	-14	·	·	·	·	·	·	·
CCCCCNC(=O)C(c1cccc2ccccc12)n1c(=O)c(-c2ccccc2)nc2ccccc21 (configuration not stated)	-15	·	·	·	·	·	·	·
Cc1oc(C)c2c(=O)ccc3c(c12)OC(N)=C(C#N)C3c1ccccc1 (configuration not stated)	-5	15	-17	4	0	·	·	·
O=[N+]([O-])c1ccc(Sc2cccc[n+]2[O-])c2nonc12	89*	·	-38	55*	·	59*	9	101*
CN=c1scc(-c2cccs2)n1/N=C/c1ccccc1O	6	4	-3	26*	-5	8	6	9
O=S1(=O)CC(N2CCCC2)CN1Cc1cn(Cc2cccc(Cl)c2)nn1 (configuration not stated)	-1	·	·	·	·	·	·	·
O=Nc1onc(-c2ccc([N+](=O)[O-])cc2)c1NO	2	6	-1	36*	7	4	2	0
CC[C@@H](C)[C@H](NC(=O)OCc1ccccc1)c1nnc([C@@H](NC(=O)OCc2ccccc2)[C@@H](C)CC)o1	9	-1	-4	-5	·	·	·	·
CCOC(=O)CCS(=O)(=O)c1nc(-c2ccccc2)cc(C(F)(F)F)n1	69*	-2	0	33*	24	39*	13	97*
CN(O)/C=C1\C(=O)Nc2ccccc21	9	-1	-1	-4	-8	·	·	·
C#CCNC(=O)C[C@@H]1C[C@@]2(C(=O)OC)CCCCC=C2N(CCc2ccc(OC)c(OC)c2)C1=O	-5	·	·	·	·	·	·	·
COc1ccc(CNn2c(-c3cccs3)nc3ccccc3c2=O)cc1OC	-12	6	1	22*	-1	1	1	12*
Cc1nn(C)c(C)c1/C=N/NC(=O)CCn1nc(C)c([N+](=O)[O-])c1C	-1	3	-1	28*	-4	-2	1	-1
Cn1c(=O)n(C)c2cc(NC(=O)COc3ccc(F)cc3)ccc21	5	5	2	-2	·	·	·	·
COc1ccc(S(=O)(=O)N2CCNC(=O)C2)cc1Br	6	2	10	22*	14	-3	0	2
Cc1ccc(N=N/C(=C\O)C(=O)c2ccc(Cl)cc2)cc1	-10	-8	2	21*	-12	6	4	11*
O=C(O)c1ccc(N2CCCCCC2)c(N2C(=O)c3ccccc3C2=O)c1	2	1	1	-1	-16	·	·	·
CCOC(=O)[C@@H]1[C@H]2COc3ccc(Br)cc3[C@H]2N2C(=O)N(c3ccc(Cl)cc3)C(=O)[C@]12C	-1	4	-2	10	·	·	·	·
COc1cc(C(=O)Nc2ccc(C(C)=O)cc2)c(Br)c(OC)c1OC	11	0	0	21*	0	1	-2	5
O=C(N/N=C\c1c[nH]c2ccccc12)c1ccc(O)cc1	3	·	2	21*	·	0	0	1
O=C(Nc1cccc(C(F)(F)F)c1)c1ccc(Cn2cc(Br)cn2)o1	4	13	-7	5	1	·	·	·
N#Cc1ccc(NC(=O)Cn2cnc(S(=O)(=O)N3CCCCC3)c2)cc1	2	-3	2	8	·	·	·	·
CCOC(=O)N1CCN(S(=O)(=O)CCNC(=O)c2ccc(F)cc2)CC1	-12	0	-2	5	·	·	·	·
O=C(N/N=C\c1c(O)ccc2ccccc12)c1cncc(Br)c1	11	11	47*	23*	·	18	15	60*
SMILES	NOD2 RIPK2 PPI	IDE cell inh	IDE cell activ	TLR9-MyD88 inh	TLR4 MyD88 comp	TLR9-MyD88 conf	BLA nonselective	TLR9 CHO tox
Cc1ccc(/C=C2/NC(=O)N(Cc3ccc(Br)cc3)C2=O)o1	12	10	-14	22*	-4	2	2	13*
O=C1C=CC(=O)N1CCCCCCCCCCN1C(=O)C=CC1=O	5	·	-18	42*	·	56*	34	96*
NC(=O)Cn1cnc2c(nnn2-c2ccc(F)cc2)c1=O	-7	-5	5	-6	·	·	·	·
O=c1c2cc([N+](=O)[O-])ccc2sn1-c1ccccc1	7	·	·	29*	·	37*	0	87*
CN(C)S(=O)(=O)N1CCN(c2ccnc3cc(Cl)ccc23)CC1	-3	11	-19	-1	·	·	·	·
Cc1cc(C)c2nc(NNC(=O)c3cc(-c4cccs4)nc4ccccc34)sc2c1	15	-1	2	25*	7	1	4	-2
Cc1ccc(S(=O)(=O)Nc2cccc3ncccc23)s1	55*	4	-1	44*	19	20	8	101*
Cc1ccc(-c2cc(NC(=O)c3ccccc3)on2)cc1	-6	-6	-1	24*	·	2	0	-2
CCOC(=O)CS(=O)(=O)c1nc(-c2ccc(F)cc2)cc(C(F)(F)F)n1	69*	1	0	42*	7	37*	14	99*
NS(=O)(=O)c1ccc(NC(=O)c2ccc(-c3ccccc3)cc2)cc1	4	·	·	·	-5	·	·	·
CCCCCC1NC(=O)NC1CCCCCC(=O)O (configuration not stated)	10	4	-8	-2	-2	·	·	·
COc1ccc(CN2C(=O)C(CC(=O)NCCc3ccccn3)CC(C(=O)N(C(C)C)C(C)C)=C2C)cc1 (configuration not stated)	7	·	·	-4	·	·	·	·
N#CC1=C(N)Oc2cc(O)c(Cl)cc2C1c1ccccc1F (configuration not stated)	1	34*	-31	22*	·	2	5	-2
CC(=O)N1CCc2c(sc(NC(=O)c3ccc([N+](=O)[O-])o3)c2C(N)=O)C1	1	·	·	-1	·	·	·	·
CC(=O)C1=C(C)NC(SCC(=O)c2ccc(Cl)c(Cl)c2)=C(C#N)C1c1ccco1 (configuration not stated)	4	4	-7	21*	18	7	8	9
C1CCN(C2CCN(c3nc4nonc4nc3N3CCSCC3)CC2)C1	-7	0	0	4	-8	·	·	·
COc1cc2c(cc1OC)CN(c1ccc(C(N)=O)cc1[N+](=O)[O-])CC2	-3	0	1	5	·	·	·	·
CS(=O)(=O)c1ccc(C(=O)OCC(=O)NCc2cccs2)cc1[N+](=O)[O-]	10	5	1	22*	·	29*	14	78*
C=CCN1C(=O)/C(=C/c2ccc(OCC(=O)O)cc2)S/C1=N/c1nccs1	-4	2	-1	-8	-2	·	·	·
